GLP1R ag: qHTS of GLP-1 Receptor Agonists. Potency, µM (series often up to 45.6 µM), without a hit: at the highest dose activation, hits mostly activators. AID 624172, 2012. HEK293 GLP-1R CRE-luciferase, luminescence, 4-6 h; cells express a hypersensitive GLP-1R form. actives 0.007% (n = 380,000); further: % of control where 0% means no effect
Target sequence (P43220 whole entry, looked up): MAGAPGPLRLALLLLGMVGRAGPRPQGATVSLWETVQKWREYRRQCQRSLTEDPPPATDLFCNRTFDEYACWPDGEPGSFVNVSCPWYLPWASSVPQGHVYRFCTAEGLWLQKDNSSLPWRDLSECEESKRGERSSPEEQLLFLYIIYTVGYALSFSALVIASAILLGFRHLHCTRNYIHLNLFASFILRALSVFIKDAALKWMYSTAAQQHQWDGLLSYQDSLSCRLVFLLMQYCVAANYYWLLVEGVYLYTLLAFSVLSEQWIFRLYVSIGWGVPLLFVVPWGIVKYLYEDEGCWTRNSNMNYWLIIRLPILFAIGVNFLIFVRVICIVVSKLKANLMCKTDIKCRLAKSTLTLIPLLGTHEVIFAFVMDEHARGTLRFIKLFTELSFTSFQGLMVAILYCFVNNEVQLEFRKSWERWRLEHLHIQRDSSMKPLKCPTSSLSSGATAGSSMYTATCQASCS
ALOX12 inh: Primary qHTS assay for inhibitors of human arachidonate 12S-lipoxygenase (ALOX12): Round 2; purified 12hLO, xylenol orange hydroperoxide absorbance; Potency, µM (top dose mostly 108 µM), for the others: at the highest dose activity change, negative = inhibition, actives largely listed as inhibitors; actives 1.1% (n = 580,000); further: on the % scale 0 is the no-effect control and ±100 the full control effect
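Purified human 12hLO (150 nM final) in 25 mM Hepes, 0.01% Triton X-100, pH 7.0 was preincubated 15 min at room temperature with compound. Then 40 uM arachidonic acid was added, 30 min. Hydroperoxide was read by Fe-XO absorbance ratio 573/405 nm.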
PTHR1 ag: qHTS for PTHR1 Agonists: Primary Screen. Parathyroid hormone/parathyroid hormone-related peptide receptor (Homo sapiens), Q03431. HEK293 GP2 PTHR1 cells, GloSensor cAMP luminescence, 1 h. Potency, µM (highest dose often 115 µM), for the others: at the top dose activation, actives largely listed as activators. actives 0.075% (n = 410,000). AID 743266, 2014; further: nearly all actives have a fitted effect of over 55% in size
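HEK-293-derived GP2 cells expressing PTHR1 and a GloSensor cAMP reporter, 3,000/well, plated overnight, given luciferin plus IBMX (each 0.5 mM as added) for 1 h at 37 °C, then compound for 1 h at 37 °C. Luminescence was read after 15 min at room temperature.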
GLS inh: qHTS for Inhibitors of Glutaminase (GLS). Glutaminase kidney isoform, mitochondrial (Homo sapiens), O94925. actives 0.21% (n = 410,000). GLS enzymatic activity, qHTS titration. AID 624170, 2012. Potency, µM (doses to about 45.5 µM), for inactives: at the top dose activity change, negative = inhibition, most hits filed as inhibitors; further: on the % scale 0 is the no-effect control and ±100 the full control effect
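Read-out is an Amplex red fluorescence increase coupled through glutamate oxidase and HRP, measured before and after 30 min room-temperature incubation. hKGA is in 45 mM KH2PO4 (pH 8.2) with 0.02% Tween-20; glutamine added as 1mM solution.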
GRP78 ERSR act: qHTS for Inducers of the Endoplasmic Reticulum Stress Response (ERSR) in Human Glioma: qHTS; U87-MG GRP78 promoter luciferase reporter, 16 h; Potency, µM, for inactives: top-dose activation, most hits filed as activators; actives 0.02% (n = 420,000); further: series mostly up to about 76 µM; % of control where 0% means no effect; nearly all actives have a fitted effect of over 35% in size
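Stably transfected U87-MG human glioma cells carrying a GRP78-based luminescent sensor were seeded at 1000 cells/well, pin-dosed with compounds and incubated 16 h. Luciferase reagent was then added, and end-point luminescence was read after 10 min at room temperature.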
GLP1R inv ag: qHTS of GLP-1 Receptor Inverse Agonists (Inhibition Mode); Glucagon-like peptide 1 receptor (Homo sapiens), P43220; HEK293 GLP-1R CRE-luciferase, luminescence, 24 h; GLP-1R form is constitutively active; Potency, µM (titrated, usually from 38.3 µM), for inactives: top-dose activity change, negative = inhibition, usual class: inhibitors; actives 1.6% (n = 410,000); AID 624417, 2012; further: on the % scale 0 is the no-effect control and ±100 the full control effect; nearly all actives have a fitted effect of over 55% in size
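Inverse agonism was detected as reduced cAMP-driven luciferase luminescence after 24 h compound treatment. The cells were HEK293 clones expressing constitutively active human GLP-1R with the reporter. Reporter-only and GPR119 cell lines served as counterscreen controls.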
Numbers without * were called inactive; i = inactive; ? = inconclusive; . = not tested or not shown; [ ] = dose if it differs, or a comment. Sampled rows, rich in hits. Any-hit rate of the full collection: about 2.3%. The call rests on the fitted dose curve; in most records, active means well fitted curve in the direction sought with a large enough effect; inconclusive means small, poorly fitted or top-dose-only effect, or another doubt; inactive means no such curve, though single readings can be large; an effect the other way counts as inactive or inconclusive. Potency means the concentration at half of the fitted maximal effect.

SMILES	GLP1R ag	ALOX12 inh	PTHR1 ag	GLS inh	GRP78 ERSR act	GLP1R inv ag
CCOc1cc(C2/C(=C(/O)c3ccc(OC(C)C)cc3)C(=O)C(=O)N2CCCOC)ccc1O (configuration not stated)	-12%	20µM*	22%[57.5 µM]	0%	-2%	-9%
C=CCc1cc(/C=C/c2nc(O)c([N+](=O)[O-])c(=O)[nH]2)cc(OC)c1O	1%	40µM*	i	?	-1%	-3%[7.66 µM]
Cc1csc(CNc2ncnc3ccc(-c4ccc5c(c4)OCO5)cc23)c1	-2%	?	-41%	1%	-6%	.
Cc1cc2cc(CNC(=S)Nc3ccc(OC(F)(F)F)cc3)ccc2n1C	-4%	40µM*	-28%	1%	-2%	?
Cc1ccc(NC(=O)c2cc(N3C(=O)CCC3=O)ccc2N2CCOCC2)cc1	6%	-2%	i	-12%	-1%	3%
CC(C)Oc1cccc(-c2noc(-c3ccc(S(=O)(=O)NC4CC4)o3)n2)c1	.	9%	.	.	.	.
Cc1noc(C)c1S(=O)(=O)N1CCCC(CCc2ccc(F)c(F)c2)C1 (configuration not stated)	.	4%	.	.	.	.
COc1cc(CNC(=O)c2cccc(COc3ccc(Cl)cc3)c2)cc(OC)c1	-10%	-13%	i	3%	-14%	3.2µM*
Cc1ccccc1-n1ncc2c(SCC(=O)NCc3cccs3)ncnc21	1%	1%	-19%[57.5 µM]	1%	0%	10µM*
CCN(CC)S(=O)(=O)c1cccc(C(=O)N[C@H](C(=O)NCc2ccc(Cl)cc2)C(C)C)c1	-2%	4%	-2%[57.5 µM]	-16%	-3%	13µM*
CC1(Cc2ccccc2C#N)C(=O)Nc2ccc(OC(F)(F)F)cc21 (configuration not stated)	5%	-54%	-12%	-20%	0%	?
CCCn1c(C)ccc(-c2noc(CCC(=O)Nc3ccc(OCC)cc3)n2)c1=O	.	-19%	.	.	.	.
O=C1NC[C@H](CCCCN2C[C@H](Cc3ccc(O)cc3)N(CC3CCCCC3)C(=O)C2=O)N(CC2CCCCC2)C1=O	-1%	45µM*	10%	1%	.	26%
O=C(c1ccc(Cl)cc1)c1cc([N+](=O)[O-])ccc1N1CCOCC1	26%	-13%	i	0%	-6%	?
S=C(NCCc1ccc(Cl)cc1)NC1CCCCC1	-1%	40µM*	-36%	-21%	0%	?
O=C1N(Cc2cccc(Cl)c2)C[C@@H]2C[C@@H](c3cccc4ncccc34)N3CCC[C@@]123	7%	?	-7%	2%	-4%	10µM*
COc1cccc(/C=C(/C(=O)OCC(N)=O)c2ccccc2)c1	8%	-18%	12%	-16%	-2%	?
Cc1ccc(C(C)C)cc1S(=O)(=O)NC1CC(C)(C)NC(C)(C)C1	4%	?	-7%	-1%	-2%	8.9µM*

Screens as filed in PubChem BioAssay.
